Laboratory results taken from PubChem BioAssay (EPA / NIEHS).
“And” between values parts separate entries of the source, which are not always exact repeats. Identical values can stand only once. Results filed as inconclusive are left out. More than one record can exist for a structure, and the calls need not agree. The source made the active and inactive calls. How the source made its calls, unless noted: active means hit-call score of the fitted dose curve at least 0.9, where 1 is the maximum; inactive means score below 0.9.

Key:
[1] = CCTE_Shafer_MEA_dev_interburst_interval_mean: CCTE's Neural Network Formation Assay for Mean Interburst Interval, Shafer Lab (AID 2284046);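 further: well-mean interburst interval of bursting electrodes as AUC over four recording days; curve fitted for decrease in interburst interval relative to DMSO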
Outline: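 Recordings on days 5, 7, 9 and 12 give well-mean interburst interval across actively bursting electrodes, summarized as area under the curve. Cultures: rat cortical neurons, continuous exposure from day 0, compound renewed at feeds; decrease analyzed versus DMSO.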

[2] = CCTE_Shafer_MEA_dev_inter_network_spike_interval_mean: CCTE's Neural Network Formation Assay for Mean Inter-network Spike Interval, Shafer Lab (AID 2284047);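 on AC50: potency for a decrease in mean inter-network spike interval below DMSO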
Outline: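 Primary rat cortical neurons on 16-electrode MEA wells, exposed from plating day 0 through DIV 12, compound renewed at DIV 5 and 9 media changes. Mean interval between network-spike peaks recorded DIV 5, 7, 9, 12; collapsed as trapezoidal AUC, fitted downward versus DMSO.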

[3] = CCTE_Shafer_MEA_dev_network_spike_number: CCTE's Neural Network Formation Assay for Number of Network Spikes, Shafer Lab (AID 2284048);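 further: synchronized bursts across electrodes counted on days 5 7 9 12 and integrated as AUC; fit as a loss of signal meaning fewer network spikes than DMSO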
Outline: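 Primary rat cortical neurons on PEI/laminin 48-well MEA plates, dosed from plating day 0 for 12 days, renewed at DIV 5 and 9. Network spike counts recorded DIV 5, 7, 9, 12, collapsed as trapezoidal AUC; DMSO baseline.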

[4] = CCTE_Shafer_MEA_dev_network_spike_peak: CCTE's Neural Network Formation Assay for Mean Number of Electrodes in Network Spike, Shafer Lab (AID 2284049);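 further: fitted for loss of signal meaning fewer electrodes in network spikes than DMSO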
Outline: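 Network-spike peak electrode count from recordings on days 5, 7, 9 and 12 was combined as trapezoidal area under the curve. Rat cortical cultures were treated continuously from plating, with compound renewed at each feed (DIV 5, 9); fits versus DMSO.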

[5] = CCTE_Shafer_MEA_dev_spike_duration_mean: CCTE's Neural Network Formation Assay for Mean Spike Duration, Shafer Lab (AID 2284051);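 further: mean network spike duration pooled as area under curve over DIV 5 to 12 recordings; potency for a decrease in mean network spike duration versus DMSO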
Outline: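 Primary rat cortical neurons on 16-electrode MEA wells (PEI-coated, laminin in plating drop), exposed from plating through DIV 12 with compound renewed at DIV 5 and 9. Mean network-spike duration recorded DIV 5, 7, 9, 12; trapezoidal AUC across days, DMSO baseline.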

[6] = CCTE_Shafer_MEA_dev_network_spike_duration_std: CCTE's Neural Network Formation Assay for Standard Deviation of Network Spike Duration, Shafer Lab (AID 2284052);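 further: area under curve of spike duration SD across recording days 5 to 12; hits are decreases in network spike duration SD versus DMSO vehicle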
Outline: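 Primary rat cortical neurons on PEI-coated 16-electrode MEA wells, exposed from plating day 0 through day 12 with compound renewed at DIV 5 and 9. Network spike duration SD recorded on days 5, 7, 9, 12, collapsed as trapezoidal AUC; loss-of-signal fit versus DMSO.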

[7] = CCTE_Shafer_MEA_dev_per_network_spike_spike_number_mean: CCTE's Neural Network Formation Assay for Mean Number of Spikes in a Network Spike, Shafer Lab (AID 2284053);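 further: fitted as decrease in spikes per network spike relative to DMSO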
Outline: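 Primary rat cortical neurons on 48-well, 16-electrode MEA plates were exposed from plating to DIV 12, with dosing renewed on DIV 5 and 9. Spikes per network spike (0.05 s peak window) were recorded on DIV 5, 7, 9 and 12 and collapsed as trapezoidal AUC versus DMSO.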

[8] = CCTE_Shafer_MEA_dev_per_network_spike_spike_percent: CCTE's Neural Network Formation Assay for Percent of Spikes in a Network Spike, Shafer Lab (AID 2284054)
Outline: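 Rat primary cortical neurons were grown on 48-well MEA plates (16 electrodes/well), exposed from plating day 0 through day 12, with treatment renewed on DIV 5 and 9. Percent of spikes within 0.05 s network-spike peaks was measured, summarised as AUC across days 5, 7, 9, 12.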

[9] = CCTE_Shafer_MEA_dev_LDH: CCTE's Lactate Dehydrogenase Assay for Cytotoxicity in the Neural Network Formation Assay, Shafer Lab (AID 2284068; active means hit-call score of the fitted dose curve at least 0.9, where 1 is the maximum;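 further: exposure for twelve days from plating with re-dosing on DIV 5 and 9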)
Outline: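 Primary rat cortical neurons were plated on PEI/laminin MEA plates and exposed from day 0 for twelve days, with compound renewed at DIV 5 and 9. Cytotoxicity was determined by spectrophotometric LDH assay relative to DMSO.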

[10] = CCTE_Shafer_MEA_dev_AB: CCTE's Alamar Blue Assay for Cytotoxicity in the Neural Network Formation Assay, Shafer Lab (AID 2284083; active means hit-call score of the fitted dose curve at least 0.9, where 1 is the maximum;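 further: twelve days of exposure from plating with re-dosing on DIV 5 and 9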)
Outline: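 Primary rat cortical neurons on PEI-coated 48-well MEA plates, 1.5 x 10^5 cells/well in laminin drop; compound exposure from day 0 of plating for twelve days, renewed at medium changes on DIV 5 and 9. Viability read as resazurin reduction by fluorescence, relative to DMSO.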

[11] = CCTE_Shafer_MEA_acute_LDH: CCTE's Lactate Dehydrogenase Assay for Cytotoxicity in the Neural Acute Assay, Shafer Lab (AID 2284086; active means hit-call score of the fitted dose curve at least 0.9, where 1 is the maximum;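 further: active means LDH release rises above DMSO vehicle level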)
Outline: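 Released lactate dehydrogenase, read at 490 nm, indicated cytotoxicity after acute 40-min compound treatment of rat cortical neuron networks grown on 48-well MEA plates.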

[12] = CCTE_Shafer_MEA_dev_mutual_information_norm: CCTE's Neural Network Formation Assay for Mutual Information Normalization, Shafer Lab (AID 2284091);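 further: mutual information between electrodes summarised as area under curve across four recording days; potency is for a decrease in mutual information relative to DMSO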
Outline: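 Primary rat cortical neurons on PEI-coated 48-well MEA plates, 1.5 x 10^5 cells/well, exposed from day 0 through day 12 with re-dosing at DIV 5 and 9. Mutual information between electrodes recorded days 5, 7, 9, 12; trapezoidal AUC, loss-of-signal fit versus DMSO.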

[13] = CCTE_Shafer_MEA_dev_correlation_coefficient_mean: CCTE's Neural Network Formation Assay for Mean Correlation Coefficient, Shafer Lab (AID 2284093);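 further: well mean pairwise spike train correlation integrated as AUC over recording days 5 to 12; potency fitted for loss of correlation relative to DMSO vehicle wells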
Outline: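 Spontaneous activity recorded on days 5, 7, 9 and 12 post-plating; pairwise spike correlations are averaged across active electrodes and collapsed to an area-under-curve. Rat cortical cultures are dosed from plating through 12 days, with compound renewed at media changes.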

[14] = CCTE_Mundy_HCI_Cortical_Synap_Neur_Matur_NeuriteSpotCountPerNeuriteLength: CCTE's Synaptogenesis and Neurite Maturation Assay in rat cortical cells for Neurite Spot Count per Neurite Length, Mundy Lab (AID 2284210)
Outline: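 Rat primary cortical cultures, AraC added at DIV 5 to suppress glia; chemical exposure from DIV 7 to DIV 12. Fixed cells stained for MAP2 and synaptophysin plus Hoechst; synaptophysin puncta per neurite length quantified by high-content imaging, relative to DMSO.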

[15] = CCTE_Mundy_HCI_Cortical_NOG_NeuriteLength: CCTE's Neurite Outgrowth Assay in rat cortical cells for Neurite Length, Mundy Lab (AID 2284213);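 further: neurites imaged about 48 to 50 h after chemical exposure began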
Outline: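 Neurite length was read by high-content imaging of βIII-tubulin-labelled neurites in rat primary cortical cultures. Activity was fitted relative to DMSO.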

[16] = CCTE_Mundy_HCI_Cortical_Synap_Neur_Matur_NeuriteLength: CCTE's Synaptogenesis and Neurite Maturation Assay in rat cortical cells for Neurite Length, Mundy Lab (AID 2284214)
Outline: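 Neurite length in rat primary cortical cultures is imaged after MAP2, synaptophysin and Hoechst staining. Dosing starts DIV 7, ending DIV 12; DMSO serves as negative control and baseline.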

[17] = CCTE_Mundy_HCI_Cortical_Synap_Neur_Matur_NeuriteSpotCountPerNeuron: CCTE's Synaptogenesis and Neurite Maturation Assay in rat cortical cells for Neurite Spot Count per Neuron Count, Mundy Lab (AID 2284215)
Outline: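 Synapse density is scored as synaptophysin spots along neurites per neuron in fixed rat cortical neurons, measured at DIV 12 after chemical dosing at DIV 7. DMSO is the negative control and activity baseline.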

[18] = CCTE_Mundy_HCI_hN2_NOG_NeuriteCount: CCTE's Neurite Outgrowth Assay in human hN2 cells for Neurite Count, Mundy Lab (AID 2284219; active means hit-call score of the fitted dose curve at least 0.9, where 1 is the maximum)
Outline: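 In this morphology assay, hNP1-derived neurons received test chemical 2 h post-plating and were fixed two days later in warm paraformaldehyde/sucrose containing Hoechst 33342. Neurites, labelled by rabbit anti-βIII-tubulin (1:800) and Alexa Fluor-488 (1:500), were counted automatically.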

[19] = CCTE_Mundy_HCI_hN2_NOG_NeuriteLength: CCTE's Neurite Outgrowth Assay in human hN2 cells for Neurite Length, Mundy Lab (AID 2284220; active means hit-call score of the fitted dose curve at least 0.9, where 1 is the maximum)
Outline: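 Read-out is neurite length from high-content imaging of βIII-tubulin/Alexa Fluor-488-labelled neurons, referenced to DMSO controls.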

[20] = CCTE_Mundy_HCI_hN2_NOG_NeuronCount: CCTE's Neurite Outgrowth Assay in human hN2 cells for Neuron Count, Mundy Lab (AID 2284221; active means hit-call score of the fitted dose curve at least 0.9, where 1 is the maximum)
Outline: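 Read-out is the number of betaIII-tubulin-positive neurons imaged by automated high-content analysis, with DMSO as negative control.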

[21] = CCTE_Mundy_HCI_Cortical_Synap_Neur_Matur_CellBodySpotCount: CCTE's Synaptogenesis and Neurite Maturation Assay in rat cortical cells for Cell Body Spot Count, Mundy Lab (AID 2284223)
Outline: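 Synapse number at neuronal cell bodies was quantified as synaptophysin puncta per neuron in rat cortical cultures exposed from DIV 7 to DIV 12. Values were normalised to DMSO.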

[22] = CCTE_Mundy_HCI_hNP1_Pro_ResponderAvgInten: CCTE's Proliferation Assay in human neuroprogenitor cells, Mundy Lab (AID 2284224; active means hit-call score of the fitted dose curve at least 0.9, where 1 is the maximum;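 further: human neural progenitor cells hNP1 derived from WA09 embryonic stem cells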)
Outline: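 Proliferation read as average intensity of BrdU-positive cells, imaged at 26.25 h post-dosing: chemical exposure started after 40–44 h culture, BrdU during final 4 h, paraformaldehyde fixation. Positive-direction fit relative to DMSO.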

[23] = CCTE_Mundy_HCI_Cortical_NOG_NeuronCount: CCTE's Neurite Outgrowth Assay in rat cortical cells for Neuron Count, Mundy Lab (AID 2284236; active means hit-call score of the fitted dose curve at least 0.9, where 1 is the maximum;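 further: neurons counted by imaging betaIII-tubulin and Hoechst stained cortical cells; cells exposed to compound for about 48 hours before fixation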)
Outline: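 Read-out: neuron number by high-content imaging of betaIII-tubulin (Alexa Fluor-488) and Hoechst-labelled rat primary cortical cells.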

[24] = CCTE_Mundy_HCI_hNP1_Casp3_7: CCTE's Caspase-Glo 3/7 Assay in human neuroprogenitor cells for Apoptosis, Mundy Lab (AID 2284240)
Outline: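 Luminescent caspase-3/7 readout, 26.5 h post-dose, in human neural progenitor cells from WA09 embryonic stem cells. Cells grew 40–44 h at 37 °C, 5% CO2 before chemical addition. Activity analysed as signal increase over DMSO baseline.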

[25] = CCTE_Mundy_HCI_Cortical_Synap_Neur_Matur_NeuronCount: CCTE's Synaptogenesis and Neurite Maturation Assay in rat cortical cells for Neuron Count, Mundy Lab (AID 2284242; active means hit-call score of the fitted dose curve at least 0.9, where 1 is the maximum;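 further: neuron number from Hoechst nuclei and MAP2 staining by high-content imaging; hits reduce neuron count versus DMSO baseline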)
Outline: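 Imaging-based neuron count in rat cortical cultures after chemical exposure from DIV 7 to DIV 12, with AraC added at DIV 5. Activity is fitted relative to DMSO.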

Measured: AC50

CN(C)C(=O)C(CCN1CCC(O)(c2ccc(Cl)cc2)CC1)(c1ccccc1)c1ccccc1
inactive: [2] | [11]
active: [1] 581 nM and 249 nM and 2.56 µM | [2] 3 nM and 2.62 µM | [3] 32.8 nM and 102 nM and 172 nM | [4] 612 nM and 41.5 nM and 1.81 µM | [5] 511 nM and 18.7 nM and 1.15 µM | [6] 262 nM and 11.6 nM and 736 nM | [7] 766 nM and 44.5 nM and 2.52 µM | [8] 2.31 µM and 276 nM and 2.68 µM | [9] 4.19 µM and 2.7 µM and 2.94 µM | [10] 5.74 µM and 5.44 µM and 5.02 µM | [12] 112 nM and 60.7 nM and 621 nM | [13] 1.35 µM and 766 nM and 2.54 µM | [14] 14.9 µM | [15] 6.63 µM | [16] 3.22 µM | [17] 3 µM | [18] 16 µM | [19] 15.8 µM | [20] 13.9 µM | [21] 16.9 µM | [22] 50 µM | [23] 12.9 µM | [24] 16.5 µM | [25] 8.36 µM
